Reference: PubChem BioAssay (NCI)
The panel holds about 83,000 compounds, 20% with a hit somewhere; the sample as a whole holds those more often.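 Method: cells in 96-well plates; compound added at one concentration; 48 h incubation; percent growth measured; values under 10 scored active.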 The source made the active and inactive calls.

Experiments:
Assay in all cases: NCI-60 one-dose screen, 48 h (100 = growth as untreated, 0 = no growth, -100 = all killed)
Details in all cases: 10 µM unless noted
DU-145 prostate = test system: DU-145 prostate
K-562 leukemia = test system: K-562 leukemia
MALME-3M melanoma = test system: MALME-3M melanoma
MDA-MB-231 breast = test system: MDA-MB-231 breast
RXF 393 renal = test system: RXF 393 renal
SF-268 CNS = test system: SF-268 CNS
SF-295 CNS = test system: SF-295 CNS
SF-539 CNS = test system: SF-539 CNS
UACC-257 melanoma = test system: UACC-257 melanoma
M14 melanoma = test system: M14 melanoma
HCT-15 colon = test system: HCT-15 colon
HT29 colon = test system: HT29 colon
SNB-75 CNS = test system: SNB-75 CNS
SNB-19 CNS = test system: SNB-19 CNS
U251 CNS = test system: U251 CNS
PC-3 prostate = test system: PC-3 prostate
SK-MEL-5 melanoma = test system: SK-MEL-5 melanoma
UACC-62 melanoma = test system: UACC-62 melanoma
LOX IMVI melanoma = test system: LOX IMVI melanoma
SK-MEL-28 melanoma = test system: SK-MEL-28 melanoma

Measured: growth

CC1=C(SCCC(=O)OC(C[Se]C2=C(C)C(=O)c3ccccc3C2=O)C(=O)NCCCCCC(=O)OCc2ccccc2)C(=O)c2ccccc2C1=O (stereo not given)
inactive: DU-145 prostate 39.1% | K-562 leukemia 21.6% | MALME-3M melanoma 45.6% | MDA-MB-231 breast 59% | RXF 393 renal 57.8% | SF-268 CNS 48.8% | UACC-257 melanoma 45.4% | HCT-15 colon 56.5% | HT29 colon 25.9% | SNB-75 CNS 55.5% | SNB-19 CNS 38.6% | U251 CNS 22.9% | PC-3 prostate 11.4% | UACC-62 melanoma 65.2% | LOX IMVI melanoma 39.7% | SK-MEL-28 melanoma 53.6%
active: SF-295 CNS -7.98% | SF-539 CNS 9.31% | M14 melanoma -1.57% | SK-MEL-5 melanoma 8.74%

O=c1[nH]ccc2nc(N3CCC(O)CC3)nc(Nc3ccc(N4CCOCC4)cc3)c12
inactive: DU-145 prostate 59.8% | K-562 leukemia 70.1% | MALME-3M melanoma 28.4% | MDA-MB-231 breast 64.3% | RXF 393 renal 15.6% | SF-268 CNS 61.9% | SF-295 CNS 108% | SF-539 CNS 28.7% | UACC-257 melanoma 53.2% | M14 melanoma 41.4% | HCT-15 colon 31.2% | HT29 colon 23.2% | SNB-75 CNS 63.5% | SNB-19 CNS 97.1% | U251 CNS 88.2% | PC-3 prostate 89.8% | SK-MEL-5 melanoma 39% | UACC-62 melanoma 80.3% | LOX IMVI melanoma 46.4% | SK-MEL-28 melanoma 82.6%

COc1ccc(Nc2nnc(SCc3ccccc3F)s2)cc1
inactive: DU-145 prostate 111% | K-562 leukemia 92.4% | MALME-3M melanoma 119% | MDA-MB-231 breast 98.4% | RXF 393 renal 101% | SF-268 CNS 103% | SF-295 CNS 97.7% | SF-539 CNS 104% | UACC-257 melanoma 106% | M14 melanoma 108% | HCT-15 colon 103% | HT29 colon 116% | SNB-75 CNS 102% | SNB-19 CNS 103% | U251 CNS 104% | PC-3 prostate 85.6% | SK-MEL-5 melanoma 104% | UACC-62 melanoma 74.8% | LOX IMVI melanoma 104% | SK-MEL-28 melanoma 109%

Cc1c(C(=O)OC(=NC2CCCCC2)NC2CCCCC2)sc2c1c(=O)nc1c(C#N)n[nH]n12
inactive: DU-145 prostate 110% | K-562 leukemia 82.7% | MALME-3M melanoma 113% | MDA-MB-231 breast 113% | RXF 393 renal 99.2% | SF-268 CNS 106% | SF-295 CNS 109% | SF-539 CNS 104% | UACC-257 melanoma 102% | M14 melanoma 103% | HCT-15 colon 114% | HT29 colon 96.2% | SNB-75 CNS 89.9% | SNB-19 CNS 109% | U251 CNS 107% | PC-3 prostate 118% | SK-MEL-5 melanoma 110% | UACC-62 melanoma 106% | LOX IMVI melanoma 94.8% | SK-MEL-28 melanoma 100%

CNS(=O)(=O)c1n[nH]nc1-c1cc(C(C)(C)C)c(O)c(C(C)(C)C)c1
inactive: DU-145 prostate 110% | K-562 leukemia 98.7% | MALME-3M melanoma 88.3% | MDA-MB-231 breast 103% | RXF 393 renal 114% | SF-268 CNS 99.3% | SF-295 CNS 92.4% | SF-539 CNS 99.4% | UACC-257 melanoma 84.7% | M14 melanoma 95.9% | HCT-15 colon 95.3% | HT29 colon 108% | SNB-75 CNS 80.5% | SNB-19 CNS 107% | U251 CNS 95.5% | PC-3 prostate 97.2% | SK-MEL-5 melanoma 94.2% | UACC-62 melanoma 100% | LOX IMVI melanoma 101% | SK-MEL-28 melanoma 105%

Cc1ccc(Cc2cnc(NC(=O)c3ccc4noc(-c5ccccc5)c4c3)s2)cc1
inactive: DU-145 prostate 102% | K-562 leukemia 91.2% | MALME-3M melanoma 106% | MDA-MB-231 breast 94.8% | SF-268 CNS 98.9% | SF-295 CNS 95.9% | SF-539 CNS 94.7% | UACC-257 melanoma 99.3% | M14 melanoma 93.4% | HCT-15 colon 88.6% | HT29 colon 65.3% | SNB-75 CNS 94.1% | SNB-19 CNS 92.2% | U251 CNS 96.3% | PC-3 prostate 75.2% | SK-MEL-5 melanoma 94.9% | UACC-62 melanoma 77% | LOX IMVI melanoma 93.1% | SK-MEL-28 melanoma 99%
active: RXF 393 renal -4.67%

O=[N+]([O-])c1ccc(OCCO)cc1
inactive: DU-145 prostate 107% | K-562 leukemia 78.8% | MALME-3M melanoma 107% | MDA-MB-231 breast 114% | RXF 393 renal 105% | SF-268 CNS 100% | SF-295 CNS 105% | SF-539 CNS 108% | UACC-257 melanoma 104% | M14 melanoma 109% | HCT-15 colon 101% | HT29 colon 108% | SNB-75 CNS 103% | SNB-19 CNS 101% | U251 CNS 104% | PC-3 prostate 87.2% | SK-MEL-5 melanoma 109% | UACC-62 melanoma 96.9% | LOX IMVI melanoma 97.8% | SK-MEL-28 melanoma 114%

O=C1OC(c2nc3ccccc3s2)=C/C1=C\c1ccc(O)cc1
inactive: DU-145 prostate 111% | K-562 leukemia 102% | MALME-3M melanoma 100% | MDA-MB-231 breast 87.2% | RXF 393 renal 119% | SF-268 CNS 100% | SF-295 CNS 101% | SF-539 CNS 93% | UACC-257 melanoma 114% | M14 melanoma 105% | HCT-15 colon 111% | HT29 colon 99.5% | SNB-75 CNS 92.7% | SNB-19 CNS 97.2% | U251 CNS 107% | PC-3 prostate 88.8% | SK-MEL-5 melanoma 104% | UACC-62 melanoma 89.1% | LOX IMVI melanoma 94.3% | SK-MEL-28 melanoma 107%

COc1ccc2[nH]c(O)c(/C=c3/cc4c(c(-c5cc(OC)c(OC)c(OC)c5)n3)=Nc3ccccc3-4)c2c1
inactive: DU-145 prostate 73.9% | K-562 leukemia 31.7% | MALME-3M melanoma 94.8% | MDA-MB-231 breast 31.7% | RXF 393 renal 43.1% | SF-268 CNS 72.9% | SF-295 CNS 76.9% | SF-539 CNS 84.1% | UACC-257 melanoma 88.5% | M14 melanoma 49.2% | HCT-15 colon 46.8% | HT29 colon 35% | SNB-75 CNS 78.8% | SNB-19 CNS 84.4% | U251 CNS 61.4% | PC-3 prostate 44.7% | SK-MEL-5 melanoma 52.2% | UACC-62 melanoma 80.7% | LOX IMVI melanoma 64.8% | SK-MEL-28 melanoma 83.1%

CN(C)CCNc1nc2ccccc2c2c1c1c(n2Cc2ccccc2)-c2ccccc2C1=O
active: DU-145 prostate -100% | K-562 leukemia -57.9% | MALME-3M melanoma -59% | MDA-MB-231 breast -79.8% | RXF 393 renal -65.5% | SF-268 CNS -81.9% | SF-295 CNS -77.3% | SF-539 CNS -91.3% | UACC-257 melanoma -85.3% | M14 melanoma -81.8% | HCT-15 colon -88.2% | HT29 colon -100% | SNB-75 CNS -96.1% | SNB-19 CNS -86.3% | U251 CNS -95.9% | PC-3 prostate -88.6% | SK-MEL-5 melanoma -100% | UACC-62 melanoma -94.1% | LOX IMVI melanoma -96.2% | SK-MEL-28 melanoma -100%

COc1cccc(-c2nn(-c3ccccc3)cc2-c2ccnc(NCCCNC(=O)Nc3ccc(Cl)c(Cl)c3)c2)c1
inactive: DU-145 prostate 22.1% | SF-268 CNS 13.9% | SNB-75 CNS 25.4% | SNB-19 CNS 27.7%
active: K-562 leukemia -13.6% | MALME-3M melanoma -27.1% | MDA-MB-231 breast -37.2% | RXF 393 renal 9.74% | SF-295 CNS -4.97% | SF-539 CNS 1.74% | UACC-257 melanoma -29.6% | M14 melanoma -52% | HCT-15 colon 6.61% | HT29 colon -36.4% | U251 CNS -15.5% | PC-3 prostate 6.51% | SK-MEL-5 melanoma -26.4% | UACC-62 melanoma -29.7% | LOX IMVI melanoma -92.1% | SK-MEL-28 melanoma -29.2%

CCOC(=O)c1ccc(N2NC(=O)/C(=C/c3ccc([N+](=O)[O-])o3)C2=O)cc1
inactive: DU-145 prostate 113% | K-562 leukemia 114% | MALME-3M melanoma 105% | MDA-MB-231 breast 133% | RXF 393 renal 44% | SF-268 CNS 99.8% | SF-295 CNS 118% | SF-539 CNS 108% | UACC-257 melanoma 90.7% | M14 melanoma 116% | HCT-15 colon 96.6% | HT29 colon 114% | SNB-75 CNS 99.9% | SNB-19 CNS 115% | U251 CNS 108% | PC-3 prostate 79.2% | SK-MEL-5 melanoma 108% | UACC-62 melanoma 112% | LOX IMVI melanoma 91.6% | SK-MEL-28 melanoma 108%

COc1cccc(/C=C/C(=O)c2c(C)nc3ccccc3c2/C=C/c2ccc(C)cc2)c1OC
inactive: DU-145 prostate 52.3% | K-562 leukemia 17.3% | MALME-3M melanoma 79.1% | MDA-MB-231 breast 63.8% | RXF 393 renal 53.8% | SF-268 CNS 70.3% | SF-295 CNS 65.7% | SF-539 CNS 72.8% | UACC-257 melanoma 67.5% | M14 melanoma 73.7% | HCT-15 colon 19% | HT29 colon 29.7% | SNB-75 CNS 42.4% | SNB-19 CNS 70.2% | U251 CNS 55.3% | PC-3 prostate 43.4% | SK-MEL-5 melanoma 66% | UACC-62 melanoma 43.6% | LOX IMVI melanoma 39% | SK-MEL-28 melanoma 40.9%

CN1CCN(CCCOc2ccc3nc(Nc4ccc(F)c(F)c4)ccc3c2)CC1
active: K-562 leukemia -30.3% | MALME-3M melanoma 3.13% | MDA-MB-231 breast -31.6% | SF-295 CNS -51.4% | UACC-257 melanoma -52.9% | M14 melanoma -53.1% | HCT-15 colon -29.3% | HT29 colon -36.2% | SK-MEL-5 melanoma -6.85% | UACC-62 melanoma -67.1% | LOX IMVI melanoma -89.5% | SK-MEL-28 melanoma -67.4%
inactive: DU-145 prostate 39.9% | RXF 393 renal 48.6% | SF-268 CNS 46.5% | SF-539 CNS 14.3% | SNB-75 CNS 24.3% | SNB-19 CNS 26.5% | U251 CNS 13.7% | PC-3 prostate 22.5%

Cc1cc(Cl)ccc1Nc1nc(C(F)(F)F)ccc1C(=O)N/N=C/c1ccc(N(C)C)cc1
active: RXF 393 renal -4.86% | SF-295 CNS -7.53% | UACC-62 melanoma 9.47%
inactive: DU-145 prostate 40.3% | K-562 leukemia 18.9% | MALME-3M melanoma 22.1% | MDA-MB-231 breast 22% | SF-268 CNS 31.8% | SF-539 CNS 41.4% | UACC-257 melanoma 30% | M14 melanoma 33.9% | HCT-15 colon 15.9% | HT29 colon 32.5% | SNB-75 CNS 65.1% | SNB-19 CNS 42% | U251 CNS 16.2% | PC-3 prostate 30.3% | SK-MEL-5 melanoma 12.9% | LOX IMVI melanoma 27% | SK-MEL-28 melanoma 45.2%
